# About 83,000 compounds went through this panel and 20% of them were active in at least one assay; those are over-represented in the sample as a whole.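 Step 1: grow cells in 96-well plates. Step 2: add test compound at a single concentration. Step 3: incubate 48 h. Step 4: record percent growth.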 A number with no mark means an inactive call. The source made the active and inactive calls. The calls were made as follows: active = growth percent below 10; inactive = the rest.
# Legend:
# Experiment in all cases: NCI-60 one-dose screen, 48 h (100 = growth as untreated, 0 = no growth, -100 = all killed)
# Conditions in all cases: 10 µM unless noted
# NCI-H23 lung = test system: NCI-H23 lung
# NCI-H226 lung = test system: NCI-H226 lung
# NCI-H322M lung = test system: NCI-H322M lung
# HOP-62 NSCLC = test system: HOP-62 NSCLC
# NCI-H460 lung = test system: NCI-H460 lung
# HOP-92 NSCLC = test system: HOP-92 NSCLC
# NCI-H522 lung = test system: NCI-H522 lung
# A549/ATCC NSCLC = test system: A549/ATCC NSCLC
# 786-0 renal = test system: 786-0 renal
# COLO 205 colon = test system: COLO 205 colon
Structure (SMILES),growth (NCI-H23 lung),growth (NCI-H226 lung),growth (NCI-H322M lung),growth (HOP-62 NSCLC),growth (NCI-H460 lung),growth (HOP-92 NSCLC),growth (NCI-H522 lung),growth (A549/ATCC NSCLC),growth (786-0 renal),growth (COLO 205 colon)
Cc1cc2nc3ccc(N=Nc4ccc(N(C)C)cc4)cc3n(-c3ccccc3)c-2cc1=N,-45.8% (active),-81.3% (active),-96.6% (active),-55.9% (active),-58.1% (active),-70.3% (active),-73.8% (active),-75.4% (active),-61.9% (active),-86.8% (active)
COc1c(B(O)O)cc(F)cc1-c1nc2ccc3[nH]ncc3c2c2c1CCCC2,0.235% (active),8.89% (active),14.2%,16.1%,5.46% (active),19.7%,13.1%,15%,1.01% (active),-3.77% (active)
CNC(=O)c1[nH]cc(-c2ccccc2)c1-c1cc(OC)c2c(c1OC)OCO2,104%,94.6%,103%,94.5%,108%,96.7%,87.9%,96.7%,94.8%,102%
C[C@H]1[C@H]2[C@H]3CC[C@@H]4[C@@]5(C)CC[C@H](O)C(C)(C)[C@@H]5CC[C@@]4(C)[C@]3(C)CC[C@]23CO[C@]1(C)[C@@H](C(=O)/C=C\c1cccnc1)C3,59.5%,76.6%,88.4%,81.7%,40.7%,79.1%,38%,57.8%,63.6%,56.3%
COc1ccc(NC(=O)n2nc(/C=C\c3ccc(O)c(OC)c3)cc2/C=C\c2ccc(O)c(OC)c2)cc1,43.9%,87.2%,58.1%,32.7%,14.2%,89.1%,-13.5% (active),27.3%,32.1%,107%
Fc1cc(-c2nnc3n2NC(=Nc2ccc(Cl)cc2)CS3)c(Cl)cc1Cl,79.3%,122%,100%,73.6%,96.5%,-18.6% (active),76.3%,87.5%,81.9%,95.6%
COc1ccc(-c2nn(C(=O)c3cc(OC)c(OC)c(OC)c3)c3cc(N)ccc23)cc1,34.1%,28.9%,53.4%,30.1%,9.14% (active),50.1%,-12.6% (active),18.1%,6.94% (active),-60.3% (active)
CCOC(=O)C1=C(N)Oc2c(sc3c(C)cccc23)C1c1ccc(F)cc1 (stereo not given),20.1%,9.65% (active),51.5%,36.2%,4.3% (active),91.7%,11.8%,20.1%,33.4%,-1.13% (active)
COc1ccc(C2CC(c3ccc(Nc4ccnc5cc(Cl)ccc45)cc3)=NN2C=O)cc1 (stereo not given),76.9%,90.5%,103%,90.7%,80.2%,48.3%,67.3%,64.3%,70.5%,89.4%
O=C(Nc1nc2ccc(F)cc2s1)c1cccnc1Nc1ccc(Cl)cc1Cl,7.18% (active),52.6%,3.83% (active),63.5%,5.22% (active),-6.79% (active),31.8%,17%,45.8%,2.35% (active)
CCCCn1c(-c2ccc(-c3nc(-c4ccc(Cl)cc4)no3)cc2)nc(-c2ccccc2)c1-c1ccccc1,68.2%,84.2%,90.4%,92.4%,95.6%,75.4%,75.2%,36.3%,82%,98.8%
Nc1ccc(Sc2ccc([N+](=O)[O-])c3nonc23)cc1,95.8%,96.5%,101%,92.2%,96.7%,103%,2.03% (active),89.8%,93.5%,40.6%
CN1CCN(CC(=O)N2c3cccc4cccc(c34)N(C(=O)CN3CCN(C)CC3)C2c2cn(-c3ccccc3)nc2-c2cccc([N+](=O)[O-])c2)CC1,1.14% (active),88.2%,32.9%,-20.2% (active),1.88% (active),42.9%,-3.45% (active),15.7%,-83.4% (active),-68.5% (active)
O=C(Nn1c(NCC(=O)N2c3ccccc3Sc3ccccc32)nnc1-c1ccc(O)cc1)c1ccccc1,94.4%,104%,104%,99.5%,105%,91.2%,93.1%,106%,92.4%,112%
Cc1ccc(-c2nc(N3CCN(C(=O)Nc4ccc(Cl)c(C(F)(F)F)c4)CC3)c3ccccc3n2)cc1,78.1%,78.7%,64.3%,79.2%,81.1%,82%,69.9%,64%,81.3%,89.6%
CCc1cccc2c3c(sc12)C(c1ccc(F)cc1)C(C#N)=C(N)O3 (stereo not given),33.6%,29.1%,57.7%,48.7%,12.9%,78.9%,26.8%,31.9%,30%,5.48% (active)
COc1cc(/C=N/NC(=O)c2ccc(C)nc2)cc(OC)c1OC,102%,85.1%,90.5%,105%,103%,90.5%,91.7%,90.9%,34%,108%
C=CCNc1ccc2c3c(cccc13)C(=O)N(N1C(=O)c3cccc4cccc(c34)C1=O)C2=O,91.9%,93.9%,102%,96.3%,102%,98.7%,93.9%,98.2%,104%,117%
Cn1cc(-c2ccc3cc(-c4ccc(CC(=O)Nc5cc(C(C)(C)C)nn5C)cc4)cnc3c2)cn1,5.37% (active),-17% (active),21.4%,15.9%,9.41% (active),21.1%,10.8%,17.1%,21.4%,16.2%
NCCCNc1nc2ccccc2c2c(=O)c3cc(OC(F)(F)F)ccc3sc12,48.3%,85.7%,49.1%,51.6%,-76.6% (active),17.3%,-14.4% (active),-43.3% (active),57.5%,-52.7% (active)
Cc1nc(S(=O)(=O)c2ccccc2)c(S(=O)(=O)Cc2ccc([N+](=O)[O-])cc2)o1,103%,88%,100%,88.4%,98.5%,83.1%,68.8%,97.6%,89.1%,112%
COc1cc2cc(Oc3ccc(NC(=O)Nc4ccc(Cl)c(Cl)c4)cc3)c(C)nc2cc1OCCN1CCOCC1,58.9%,57.7%,105%,105%,91.8%,76.8%,67.5%,76.7%,91.5%,104%
N#C/C(=C\c1ccc(F)cc1)n1nc2cccc(F)c2n1,56.7%,97.6%,76.2%,76.3%,39.2%,6.85% (active),8.28% (active),78.7%,67.3%,67.1%
Cc1nc2ccccc2c(/C=C/c2ccc(Cl)cc2)c1C(=O)/C=C/c1cccs1,67.8%,81.2%,87.4%,94.9%,66.7%,64.1%,57.4%,88.1%,87.4%,82%
COc1ccc(/C=C(\C#N)n2nnc3c(F)cccc32)cc1,18%,45%,37.9%,28.7%,2.99% (active),21.4%,11.6%,35.6%,15.9%,-6.97% (active)
COc1cc(OCc2cccc(-c3ccc(C(O)c4nccs4)cc3)c2C)cc(OC)c1CNCCNC(C)=O (stereo not given),98.1%,96.2%,99.1%,108%,101%,81.8%,101%,96.3%,102%,104%

# Source: PubChem BioAssay (NCI)
